Results on 24 compounds are retold here after PubChem BioAssay (Tox21).

Records with an inconclusive call do not appear. Active and inactive are the calls of the source. Unless noted, calls follow the shape of the full dose curve.
% is scaled to controls: 0 for no effect and ±100 for the full control effect.

The nature of one test: qHTS assay to identify small molecule agonists of the hypoxia (HIF-1) signaling pathway - cell viability counter screen (AID 1224844). Also: nearly all actives have a fitted effect of over 50% in size. As to conditions: HRE-bla ME-180 viability, CellTiter-Glo luminescence, 17 h; series mostly up to 76.8 µM; activity change, negative = cytotoxicity: at the top concentration. The procedure, abridged: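 Same wells as the HIF-1 reporter screen; ME-180 cells carrying HRE-bla, 17 hr treatment at 37C; CellTiter-Glo luminescence read after 30 min at room temperature.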
(In general: qHTS replaces the single test concentration by a dilution series.)
Consider `COc1ccc(COC=O)cc1`, for which the “activity change, negative = cytotoxicity” value is 3.07% (inactive).
Still for that read-out and setting: as for `CC(C)(C)C(=O)/C=C/c1ccc(Cl)cc1`, the figure is 16.5% (inactive); as for `Nc1ccc2cc(S(=O)(=O)O)ccc2c1`, -1.38% (inactive).
On the same count and under the same terms, as for `C[C@H]1O[C@@H](n2cc(F)c(=O)[nH]c2=O)[C@H](O)[C@@H]1O`, the figure is 9.33% [at 35.3 µM] (inactive); as for `O=C(O)CCNC(=O)c1ccc(N=Nc2ccc(O)c(C(=O)O)c2)cc1`, 3.19% [at 35.3 µM] (inactive); as for `CCCC(=O)O[C@]1(C(=O)CCl)[C@@H](C)C[C@H]2[C@@H]3CCC4=CC(=O)C=C[C@]4(C)[C@@]3(F)C(=O)C[C@@]21C`, -3.13% [at 35.3 µM] (inactive).
Still for that read-out and setting: as for `CCN1CCN(c2cc3c(cc2F)c(=O)c(C(=O)O)cn3C2CC2)CC1`, the figure is 7.37% [at 35.3 µM] (inactive).
Take `CC1(C)SC(C)(C)SC(C)(C)S1`: the “activity change, negative = cytotoxicity” value was 9.01% (inactive).
On the same count and under the same terms, under `CC1=CC(C)C(C=O)C(C)C1` (stereo not given) stands 7.21% (inactive); under `CN(C)CCOC(c1ccc(Cl)cc1)c1ccccn1` (stereo not given), -0.908% [at 35.3 µM] (inactive); under `COc1ccc(N=[N+]([O-])c2ccc(OC)cc2)cc1`, 12.4% (inactive).
The same measure, in the same setting: under `CCCC(C)CO` (stereo not given) stands 6.23% (inactive); under `CC(C)COC(=O)C(C)C`, 3.01% (inactive).

A further test in a line: qHTS assay to identify small molecule agonists of H2AX (AID 1224845; active = well fitted activation curve with a large enough effect in the signal ratio in the repeat runs, not every such curve was filed as active; the % refers to the signal ratio). The conditions noted are these: CHO-K1 phospho-H2AX Ser139 HTRF, 3 h; series mostly up to 154 µM; activation (H2AX phosphorylation): at the top concentration. The procedure, abridged: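 Wild-type CHO-K1 cells, plated overnight, exposed 3hr at 37C to 15 concentrations (0.76% DMSO final). Lysed, then HTRF anti-pH2AX (S139) cryptate and anti-H2AX-d2 antibodies, 24 hr room temperature; 665/620 nm emission read.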
For `CCCOc1ccccc1-c1nc2n[nH]nc2c(=O)[nH]1`, the “activation (H2AX phosphorylation)” value was -2.97% [at 70.9 µM] (inactive).
The same measure, in the same setting: as for `CN(C)CCn1nnnc1SCC1=C(C(=O)O)N2C(=O)[C@@H](NC(=O)Cc3csc(N)n3)[C@H]2SC1`, the figure is -0.743% [at 70.9 µM] (inactive); as for `NS(=O)(=O)c1cc2c(cc1C(F)(F)F)NC(Cc1ccccc1)NS2(=O)=O` (stereo not given), -2.21% [at 70.9 µM] (inactive).
On the same count and under the same terms, as for `COc1ccc(NC(C)=O)cc1`, the figure is -1.18% (inactive); as for `Cc1c(F)cc2c(=O)c(C(=O)O)cn3c2c1CCC3C` (stereo not given), 0.703% [at 70.9 µM] (inactive); as for `CCCCCCC(CCCCCCCCCCC(=O)OCC(COC(C)=O)OC(C)=O)OC(C)=O` (stereo not given), -1.98% [at 70.9 µM] (inactive).
As to `C=C(C)C(=O)OCCCCCCCCCCCCCCCCCC`, the activation (H2AX phosphorylation) is 0.951% [at 31.6 µM] (inactive).
The same measure, in the same setting: as for `CC(C)CCCC(C)NCCC(C)C` (stereo not given), the figure is 1.84% [at 70.9 µM] (inactive).
The same measure, in the same setting: under `CCCCC1CCCCC(=O)O1` (stereo not given) stands -0.663% (inactive); under `COC(=O)c1ccc(C(=O)OC)c(C(=O)OC)c1`, -1.69% (inactive); under `CC(C)c1cccc(O)c1`, -1.86% (inactive).
Same read-out and setting: under `C[C@H]1O[C@@H](n2cc(F)c(=O)[nH]c2=O)[C@H](O)[C@@H]1O` stands 0.0533% [at 70.9 µM] (inactive); under `CCCC(=O)O[C@]1(C(=O)CCl)[C@@H](C)C[C@H]2[C@@H]3CCC4=CC(=O)C=C[C@]4(C)[C@@]3(F)C(=O)C[C@@]21C`, -0.0559% [at 70.9 µM] (inactive); under `CCN1CCN(c2cc3c(cc2F)c(=O)c(C(=O)O)cn3C2CC2)CC1`, -1.9% [at 70.9 µM] (inactive).
For the compound `CC1(C)SC(C)(C)SC(C)(C)S1`, the “activation (H2AX phosphorylation)” value was -2.42% (inactive).
On the same count and under the same terms, as for `CN(C)CCOC(c1ccc(Cl)cc1)c1ccccn1` (stereo not given), the figure is 0.577% [at 70.9 µM] (inactive).
Still for that read-out and setting: as for `COc1ccc(N=[N+]([O-])c2ccc(OC)cc2)cc1`, the figure is -2.33% (inactive).
